# Vaccinia pol inh: vaccinia E9 polymerase processive synthesis inhibitors, primary screen, biochemical, absorbance; Vaccinia virus DNA polymerase (E9) processive complex; 0.94% of 46,000 active; in vitro processive DNA synthesis, absorbance read-out; stronger effect = lower value; AID 493162, 2011; normalized absorbance, % (concentration not given with the values); in the data active = normalized absorbance mostly below about 85%, no sharp cut-off; inactive = mostly above about 86%
# The depositor's hits bear a star; ! = not confirmed by another sample. This is one part of a sample in which hits are shown more often than they occur.
SMILES,Vaccinia pol inh
C=Cc1c(C)c2cc3[nH]c(cc4nc(cc5nc(cc1[nH]2)C(C)=C5CCC(=O)O)C(CCC(=O)O)=C4C)c(C)c3C=C,22*
Cc1cc(C(C)(C)C)cc(C(C)(C)C)c1NC(=O)/C=C/C(=O)O,105
CCN(c1cccc(C)c1)C(C(=O)Nc1ccc2c(c1)OCCO2)c1ccccc1 (configuration not stated),106
O=C(O)c1ccc2[nH]c3c(c2c1)CSCC3,89
CCCC(C(=O)O)N1C(=O)/C(=C/c2ccc(C)cc2)SC1=S (configuration not stated),96
O=c1cc(-c2ccccc2)oc2cc(O)cc(O)c12,100
CCOc1ccccc1N(C)C(=O)COc1cc(=O)n(C)c2ccccc12,88
N=c1sc2ccccc2n1CC(O)c1ccc(Cl)c(Cl)c1 (configuration not stated),102
CC1CN(C(=O)NC23CC4CC(CC(C4)C2)C3)c2cc(Cl)ccc2O1 (configuration not stated),102
CN1C2CC(OC(=O)[C@H](CO)c3ccccc3)C[C@H]1CC2O (some centres not stated),100
CC(C)c1ccc2c(c1)CCC1C(C)(CNC(=O)/C=C/C(=O)O)CCCC21C (configuration not stated),81*
O=C(O)Cc1cc(=O)oc2c1ccc1ccccc12,81
CC(C)OC(=O)CSC1=C(C#N)C(c2ccco2)C2=C(CCCC2=O)N1 (configuration not stated),103
OCc1cc2c(s1)CCCC2,106
O=C1CCCC2=C1C(c1ccccc1F)n1ncnc1N2 (configuration not stated),96
O=C(c1ccccc1)c1nnc(-c2ccccc2)s1,95
CCOC(=O)CSc1ncc(C(F)(F)F)cc1Cl,114
Cc1cc(Nc2ccccc2)nc(Nc2ccccc2)n1,100
Cc1ccc(/C=C2/SC(=O)NC2=S)o1,75*
CCOC(=O)c1ccc(N=C(N)SCc2ccc(Cl)cc2)cc1,65*
Cc1ccccc1NC(=O)C1C2c3ccccc3OC1(C)N=C1SCC(=O)N12 (configuration not stated),100
CSC1=NC(=O)/C(=C\c2cccc3ccccc23)S1,73*
COc1ccc(C2=NS(=O)(=O)N(C)C(C(=O)N3CCC(C)CC3)=C2)cc1OC,104
CCc1c(C)[nH]c(N)nc1=S,100
O=C1/C(=C/C2CCCO2)CC/C1=C\C1CCCO1 (configuration not stated),14*
SMILES,Vaccinia pol inh
CC(C)C(=O)n1nc(-c2ccc(Cl)cc2)nc1NCc1ccccc1,107
NC(=O)NC(=O)C[n+]1ccc(/C=N/O)cc1,101
CN1CC(=O)NC1=NC(=O)C1CCCN(S(=O)(=O)c2ccc3c(c2)oc(=O)n3C)C1 (configuration not stated),99
O=C(c1cnoc1)c1cc(Cl)cc(Cl)c1O,94
CC12CC[C@@H](O)CC1CCC1C2CCC2(C)C(C(=O)O)CCC12 (some centres not stated),98
N#Cc1c(N)n(CCc2ccccc2)c2nc3ccccc3nc12,94
CCCc1[nH]n(-c2nc3ccccc3s2)c(=O)c1C(C)=Nc1ccc(C(=O)OCC)cc1,100
N#C/C(=N/O)c1nc2ccccc2s1,101
CC(=O)Nc1cc(C(F)(F)F)ccc1N1CCN(c2ccccc2)CC1,98
O=C(O)C1C2CC=CC2c2cc(Cl)cc3c2N1CC1CC=CC31 (configuration not stated),100
Nc1cc(=O)n(Cc2ccccc2)c(=O)n1-c1ccccc1,96
NC(=O)c1ccccc1N=Cc1ccc(O)c(O)c1,101
O=C(O)c1c(-c2ccccc2)oc2ccc(OCc3ccc(Cl)cc3)cc12,89
CCOC(=O)N1CCN(S(=O)(=O)c2ccccc2)CC1,100
Cc1cccc2c1-c1sc(C(=O)NCCN3CCCCC3C)cc1CO2 (configuration not stated),91
Cc1cc(C)nc(NC(N)=NCc2ccccc2)n1,98
O=C(c1ccc2c(c1)N(Cc1ccc(F)cc1)CCS2)N1CCCCC1,89
Cc1cccc(-n2ccnc2SCC(=O)N2CCc3ccccc32)c1,104
COc1cccc2sc(NC(=O)c3ccccc3Cl)nc12,107
Nc1sc(-c2ccccc2)c(Cc2ccccc2)c1C(=O)O,90*
CC(=O)Nc1sccc1C(=O)O,92
NNc1nc2ccccc2s1,78*
CCC(Sc1nnc(C)n2c1cc1oc(C)cc12)C(=O)Nc1cccc(OC)c1 (configuration not stated),102
N#C/C(=C\Nc1ccc(C(N)=O)cc1)c1nc(-c2cccc(Br)c2)cs1,95
CSCCC(C(=O)O)n1c(O)c(/C=C2\C=Nc3ccccc32)sc1=S (configuration not stated),78*
SMILES,Vaccinia pol inh
Cc1ccc2[nH]c(=O)c(CN3CCOCC3)c(-c3ccccc3)c2c1,67*
Cc1cc(C)nc(/N=C(\N)Nc2ccccc2)n1,41*
CC[C@@]1(O)C[C@H](O[C@H]2C[C@H](N(C)C)[C@H](O)[C@H](C)O2)c2c(cc3c(c2O)C(=O)c2c(O)cccc2C3=O)[C@H]1C(=O)OC,8.9*
Cc1ccc2sc(-c3nc4ccccc4s3)nc2c1,100
CCOc1cccc2cc(C(N)=O)c(=Nc3ccccc3F)oc12,101
N#Cc1ccc(C(N)CC(=O)O)cc1 (configuration not stated),107
COc1ccc(C2=Nc3ccccc3N=C(c3ccc4ccccc4c3O)C2)cc1,100
O=C(O)c1ccccc1SCC(=O)N1CCCC1,90
COc1ccc(/C=C2\CC/C(=C\c3ccc(OC)c(Cn4cccn4)c3)C2=O)cc1Cn1cccn1,104
O=C(/C=C/c1cccc(Cl)c1)Nc1ccc(N2CCOCC2)cc1,99
CC(=O)Oc1cn(C(C)C)c2nc(C)n3c4ccccc4nc3c12,95
NC(=NCc1ccccc1)NC(=O)c1nc(Cl)c(N)nc1N,59*!
O=C1c2ccccc2C(=O)N1CNN1CCCc2ccccc21,101
CC(C(=O)O)N1C(=O)/C(=C/c2ccccc2Cl)SC1=S (configuration not stated),90
O=C(CSc1nc2ccccc2n1-c1ccccc1)NC1CCCC1,103
S=c1[nH]c(-c2ccccc2)c(-c2ccccc2)o1,62*
Cc1c(N=Cc2cc(Br)cc(Br)c2O)cccc1C(=O)O,45*
CCCC[C@@H](C=O)NC(=O)[C@H](CC(C)C)NC(=O)[C@H](CC(C)C)NC(C)=O,99
CC1(C)CC(=O)C2=C(C1)Nc1ccccc1N(C(=O)c1ccccc1)C2c1ccccc1 (configuration not stated),101
CCn1c2ccccc2c2cc(C=Nc3ccc(Cl)cc3)ccc21,102
O=C1C=C(Nc2cccc3ccccc23)CCC1,95
Cn1c(C(=O)NCCc2ccc(Cl)cc2)cc2c(=O)n(C)c3ccccc3c21,100
COc1ccc(Cc2nc(-c3ccc(Br)cc3)no2)cc1,94
O=c1[nH]c(CCl)nc2ccccc12,102
O=c1cc(-c2ccc(O)cc2)oc2cc(O)cc(O)c12,85*
SMILES,Vaccinia pol inh
O=C(O)c1cc(C=Nc2ccc(S(=O)(=O)NC3NC=CS3)cc2)c2c(c1)COCO2 (configuration not stated),52*
O=C(/C=C/c1ccco1)NC(c1ccccc1)c1ccccc1,102
CCCCCCCCCCCCCCCC[n+]1ccccc1,17*
CCOC(=O)c1ccsc1NC(=O)c1ccccc1,98
FC(F)(F)c1cc(C#CCN2CCCC2)cc(C(F)(F)F)c1,98
CCc1ccc(NC(=O)c2cccc3c2C(=O)N(CC)C3)cc1,100
COc1ccccc1/C=C1\SC(=S)N(c2ccccc2)C1=O,100
CCOC(=O)c1cnc2c(ccc3ccccc32)c1NCCOC(=O)C(C)(C)C,100
Cc1nc2ccccc2n1C(=O)CCCC(=O)O,101

# Assay outcomes as filed in PubChem BioAssay.
